# Assay results taken from ChEMBL document CHEMBL3988442, “University of Dundee, Small-Polar-MMV Screening Library” (2021).
# For some of these results: Entries with a potency or affinity are not part of this list.
# Experiments:
# Set-up in all cases: scale not given: direction of the effect not stated beside the values
# [1] = target: Protein translocase subunit SecA (Escherichia coli (strain K12)) (UniProt P10408); assay: Assay to Identify E. coli SecA ATPase Inhibitors; assay type: functional; conditions: 30 µM
# [2] = target: T1, Ubiquitin-activating enzyme e1, putative (Leishmania donovani (strain BPK282A1)) (UniProt E9BSI1); assay: Leishmania donovani Ubiquitin Activating Enzyme (LdE1); assay type: functional; conditions: 30 µM
# T1 sequence (whole entry): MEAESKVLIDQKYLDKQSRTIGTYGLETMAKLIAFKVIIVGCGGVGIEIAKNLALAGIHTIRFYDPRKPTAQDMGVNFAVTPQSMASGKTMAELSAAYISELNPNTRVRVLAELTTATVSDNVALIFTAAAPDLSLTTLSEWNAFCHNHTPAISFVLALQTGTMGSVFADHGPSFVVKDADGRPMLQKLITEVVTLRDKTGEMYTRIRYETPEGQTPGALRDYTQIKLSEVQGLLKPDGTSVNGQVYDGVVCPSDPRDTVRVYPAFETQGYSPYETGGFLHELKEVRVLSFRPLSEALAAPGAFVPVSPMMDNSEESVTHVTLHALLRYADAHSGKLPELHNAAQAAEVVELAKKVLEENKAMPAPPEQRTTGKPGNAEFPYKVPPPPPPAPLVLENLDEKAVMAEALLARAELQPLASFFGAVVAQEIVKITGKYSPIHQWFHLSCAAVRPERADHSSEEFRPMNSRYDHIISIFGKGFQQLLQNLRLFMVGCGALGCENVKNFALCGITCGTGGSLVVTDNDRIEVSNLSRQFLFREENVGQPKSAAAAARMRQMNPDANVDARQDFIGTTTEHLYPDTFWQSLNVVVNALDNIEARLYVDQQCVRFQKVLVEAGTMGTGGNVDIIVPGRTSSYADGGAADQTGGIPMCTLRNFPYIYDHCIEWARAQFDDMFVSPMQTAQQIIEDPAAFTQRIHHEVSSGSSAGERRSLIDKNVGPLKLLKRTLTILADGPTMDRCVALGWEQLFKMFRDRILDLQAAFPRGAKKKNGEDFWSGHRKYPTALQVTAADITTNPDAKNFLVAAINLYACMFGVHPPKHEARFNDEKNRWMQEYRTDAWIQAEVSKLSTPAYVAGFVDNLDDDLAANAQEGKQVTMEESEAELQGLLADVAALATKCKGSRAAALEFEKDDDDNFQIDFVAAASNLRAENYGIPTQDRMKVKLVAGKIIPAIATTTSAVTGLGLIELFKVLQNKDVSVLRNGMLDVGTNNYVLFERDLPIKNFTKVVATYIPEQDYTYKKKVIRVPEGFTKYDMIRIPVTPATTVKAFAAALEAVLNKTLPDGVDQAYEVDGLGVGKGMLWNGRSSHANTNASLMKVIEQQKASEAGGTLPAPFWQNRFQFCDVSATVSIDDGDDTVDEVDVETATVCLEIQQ
# [3] = target: AMP-activated protein kinase, AMPK (Homo sapiens) (UniProt P54646+O43741+P54619+Q9UGJ0+Q9Y478+Q13131+Q9UGI9); assay: AMP-dependent Kinase enzyme assay. An in vitro enzyme assay that detects ADP turnover that is directly proportional to AMPK activity. This uses naive AMPK that is activated during the assay with MK-8722; assay type: functional; conditions: 30 µM
# [4] = target: Sialic acid-binding Ig-like lectin 9 (Homo sapiens) (UniProt Q9Y336); assay: Hs-Siglec9 ALPHAscreen SOP 20170721; conditions: 10 µM
# Trypanosoma cruzi = assay: Trypanosoma cruzi phosphomannomutase and mannose-1-phosphate guanylyltransferase assay; assay type: functional; conditions: 10 µM
# [5] = target: T2, Arginase-2, mitochondrial (Homo sapiens) (UniProt P78540); assay: in vitro enzyme assay to detect the production of urea directly proportional to the activity of Arginase II; assay type: functional; conditions: 33.3 µM; note: in the data most compounds retested in dose-response had high values
# T2 sequence (whole entry): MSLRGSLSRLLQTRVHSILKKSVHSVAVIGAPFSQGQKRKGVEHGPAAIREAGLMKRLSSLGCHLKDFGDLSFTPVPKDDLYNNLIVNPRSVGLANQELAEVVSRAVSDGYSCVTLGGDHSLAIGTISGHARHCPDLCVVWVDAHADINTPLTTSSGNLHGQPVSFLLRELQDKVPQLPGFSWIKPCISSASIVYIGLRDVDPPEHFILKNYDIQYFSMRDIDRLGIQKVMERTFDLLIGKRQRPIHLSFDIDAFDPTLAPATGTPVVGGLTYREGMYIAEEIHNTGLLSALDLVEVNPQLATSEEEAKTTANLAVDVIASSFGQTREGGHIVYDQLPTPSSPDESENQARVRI
# [6] = target: T3, Proteasome subunit beta (Trypanosoma cruzi) (UniProt O96673); assay: Trypanosoma cruzi proteasome chymotrypsin-like activity (TcProtChymo) assay.; note: in the data most compounds retested in dose-response had high values; assay type: functional; conditions: 9.37 µM
# T3 sequence (whole entry): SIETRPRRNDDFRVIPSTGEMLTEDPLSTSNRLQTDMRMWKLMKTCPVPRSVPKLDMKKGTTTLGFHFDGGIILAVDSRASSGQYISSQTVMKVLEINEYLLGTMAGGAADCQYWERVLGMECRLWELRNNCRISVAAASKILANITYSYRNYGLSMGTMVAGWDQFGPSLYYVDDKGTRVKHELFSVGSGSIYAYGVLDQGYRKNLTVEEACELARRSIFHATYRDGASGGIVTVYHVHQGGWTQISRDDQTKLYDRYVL
# Homo sapiens = species: Homo sapiens; assay: To identify inhibition of the IFN signalling (Jak-Stat) pathway via expression of an eGFP reporter gene under the control of an IFN-stimulated response element (ISRE) containing MxA promoter.; assay type: functional; conditions: 30 µM
# [7] = target: T4, Tyrosyl-tRNA synthetase, putative (Trypanosoma cruzi (strain CL Brener)) (UniProt Q4DSP6); assay: Trypanosoma cruzi tyrosyl tRNA synthetase (TcYRS) _High Tyrosine SOP; assay type: functional; conditions: 30 µM; note: in the data most compounds retested in dose-response had high values
# T4 sequence (whole entry): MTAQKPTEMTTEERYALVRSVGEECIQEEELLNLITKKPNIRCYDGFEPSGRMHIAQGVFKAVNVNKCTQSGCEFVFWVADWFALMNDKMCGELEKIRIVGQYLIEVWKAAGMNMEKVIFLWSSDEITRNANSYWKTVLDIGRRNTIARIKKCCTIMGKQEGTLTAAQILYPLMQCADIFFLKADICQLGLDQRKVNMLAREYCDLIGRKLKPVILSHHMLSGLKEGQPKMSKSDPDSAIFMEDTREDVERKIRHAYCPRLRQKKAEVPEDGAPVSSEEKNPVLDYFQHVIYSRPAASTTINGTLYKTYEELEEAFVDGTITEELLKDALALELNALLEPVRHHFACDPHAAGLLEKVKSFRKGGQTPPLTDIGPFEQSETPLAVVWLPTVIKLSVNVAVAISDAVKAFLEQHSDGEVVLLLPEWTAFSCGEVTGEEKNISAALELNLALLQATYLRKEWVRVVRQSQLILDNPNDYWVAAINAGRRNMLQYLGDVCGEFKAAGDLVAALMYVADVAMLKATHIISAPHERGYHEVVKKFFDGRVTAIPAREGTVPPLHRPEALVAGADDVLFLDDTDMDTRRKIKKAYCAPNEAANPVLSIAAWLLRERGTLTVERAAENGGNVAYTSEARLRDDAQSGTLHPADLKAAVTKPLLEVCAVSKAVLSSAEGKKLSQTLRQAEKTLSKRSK
# [8] = target: T4, Tyrosyl-tRNA synthetase, putative (Trypanosoma cruzi (strain CL Brener)); assay: Trypanosoma cruzi tyrosyl tRNA synthetase (TcYRS) SOP; assay type: functional; conditions: 30 µM
# [9] = target: Chromo domain-containing protein 1 (Saccharomyces cerevisiae (strain ATCC 204508 / S288c) (Baker's yeast)) (UniProt P32657); assay: ScCHD-1 Enzyme Inhibition Assay; assay type: functional; conditions: 30 µM; note: in the data most compounds retested in dose-response had high values
# Chromo domain-containing protein 1 (Saccharomyces cerevisiae (strain ATCC 204508 / S288c) (Baker's yeast)), sequence (P32657 whole entry, the tested form may be a part): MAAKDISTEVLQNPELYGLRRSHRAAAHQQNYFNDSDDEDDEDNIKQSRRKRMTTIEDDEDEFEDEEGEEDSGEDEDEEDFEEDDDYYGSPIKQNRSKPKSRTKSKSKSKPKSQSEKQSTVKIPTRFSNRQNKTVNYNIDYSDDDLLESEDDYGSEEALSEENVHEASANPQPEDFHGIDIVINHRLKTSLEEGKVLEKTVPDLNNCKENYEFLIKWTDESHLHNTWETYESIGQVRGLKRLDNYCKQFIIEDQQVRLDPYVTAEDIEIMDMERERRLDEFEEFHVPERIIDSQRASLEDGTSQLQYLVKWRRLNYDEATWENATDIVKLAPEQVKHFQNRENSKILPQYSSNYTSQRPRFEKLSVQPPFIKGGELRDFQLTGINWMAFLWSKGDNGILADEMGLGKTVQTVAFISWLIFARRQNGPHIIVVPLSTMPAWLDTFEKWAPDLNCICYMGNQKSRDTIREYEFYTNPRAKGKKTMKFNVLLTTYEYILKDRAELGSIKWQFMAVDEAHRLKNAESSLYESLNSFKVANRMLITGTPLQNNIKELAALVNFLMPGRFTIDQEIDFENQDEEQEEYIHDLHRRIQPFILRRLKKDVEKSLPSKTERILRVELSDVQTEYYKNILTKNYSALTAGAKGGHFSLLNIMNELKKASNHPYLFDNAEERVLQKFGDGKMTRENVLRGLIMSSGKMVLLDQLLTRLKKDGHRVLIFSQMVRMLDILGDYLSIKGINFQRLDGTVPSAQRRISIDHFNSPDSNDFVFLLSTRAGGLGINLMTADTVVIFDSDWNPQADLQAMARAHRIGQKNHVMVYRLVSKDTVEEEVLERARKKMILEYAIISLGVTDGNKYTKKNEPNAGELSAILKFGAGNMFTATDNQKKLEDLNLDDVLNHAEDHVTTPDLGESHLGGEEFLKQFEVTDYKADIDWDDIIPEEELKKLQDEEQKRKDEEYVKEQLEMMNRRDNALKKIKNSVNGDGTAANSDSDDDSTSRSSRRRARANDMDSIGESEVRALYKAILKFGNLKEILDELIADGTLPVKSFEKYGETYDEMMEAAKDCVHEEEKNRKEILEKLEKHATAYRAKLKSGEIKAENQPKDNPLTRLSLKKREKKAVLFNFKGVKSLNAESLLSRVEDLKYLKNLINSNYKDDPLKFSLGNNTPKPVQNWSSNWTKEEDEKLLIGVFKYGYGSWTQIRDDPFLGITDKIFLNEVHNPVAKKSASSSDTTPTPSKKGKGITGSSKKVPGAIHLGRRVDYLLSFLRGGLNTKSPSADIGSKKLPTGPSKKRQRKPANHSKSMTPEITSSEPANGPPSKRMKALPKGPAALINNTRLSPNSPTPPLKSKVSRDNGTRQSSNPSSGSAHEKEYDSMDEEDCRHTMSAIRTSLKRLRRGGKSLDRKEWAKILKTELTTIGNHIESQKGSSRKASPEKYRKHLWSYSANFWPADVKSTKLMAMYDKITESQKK
# Protein translocase subunit SecA (Escherichia coli (strain K12)), sequence (P10408 whole entry): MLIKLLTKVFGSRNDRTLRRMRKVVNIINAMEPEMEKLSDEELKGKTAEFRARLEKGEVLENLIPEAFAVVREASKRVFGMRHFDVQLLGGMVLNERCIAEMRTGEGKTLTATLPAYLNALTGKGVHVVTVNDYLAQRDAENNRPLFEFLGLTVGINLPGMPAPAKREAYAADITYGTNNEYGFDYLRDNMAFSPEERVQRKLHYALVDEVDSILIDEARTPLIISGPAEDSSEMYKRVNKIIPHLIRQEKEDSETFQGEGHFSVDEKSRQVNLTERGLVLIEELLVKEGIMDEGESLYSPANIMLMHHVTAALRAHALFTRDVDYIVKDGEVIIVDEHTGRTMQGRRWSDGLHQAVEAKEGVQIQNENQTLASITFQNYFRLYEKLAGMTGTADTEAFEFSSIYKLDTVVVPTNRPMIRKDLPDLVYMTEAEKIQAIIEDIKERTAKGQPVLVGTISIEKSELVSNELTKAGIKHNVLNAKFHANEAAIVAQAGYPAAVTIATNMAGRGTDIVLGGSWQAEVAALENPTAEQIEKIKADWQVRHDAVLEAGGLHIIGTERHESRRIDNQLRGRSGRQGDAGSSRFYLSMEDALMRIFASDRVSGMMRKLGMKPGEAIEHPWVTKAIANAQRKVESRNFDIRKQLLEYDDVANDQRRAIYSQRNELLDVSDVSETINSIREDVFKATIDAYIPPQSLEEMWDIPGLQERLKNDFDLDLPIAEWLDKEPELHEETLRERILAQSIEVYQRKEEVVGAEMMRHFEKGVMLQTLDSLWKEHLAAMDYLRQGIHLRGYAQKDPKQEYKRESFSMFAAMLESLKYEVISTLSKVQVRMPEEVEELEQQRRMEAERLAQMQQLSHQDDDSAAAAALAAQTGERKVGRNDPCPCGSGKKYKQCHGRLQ
# Sialic acid-binding Ig-like lectin 9 (Homo sapiens), sequence (Q9Y336 whole entry): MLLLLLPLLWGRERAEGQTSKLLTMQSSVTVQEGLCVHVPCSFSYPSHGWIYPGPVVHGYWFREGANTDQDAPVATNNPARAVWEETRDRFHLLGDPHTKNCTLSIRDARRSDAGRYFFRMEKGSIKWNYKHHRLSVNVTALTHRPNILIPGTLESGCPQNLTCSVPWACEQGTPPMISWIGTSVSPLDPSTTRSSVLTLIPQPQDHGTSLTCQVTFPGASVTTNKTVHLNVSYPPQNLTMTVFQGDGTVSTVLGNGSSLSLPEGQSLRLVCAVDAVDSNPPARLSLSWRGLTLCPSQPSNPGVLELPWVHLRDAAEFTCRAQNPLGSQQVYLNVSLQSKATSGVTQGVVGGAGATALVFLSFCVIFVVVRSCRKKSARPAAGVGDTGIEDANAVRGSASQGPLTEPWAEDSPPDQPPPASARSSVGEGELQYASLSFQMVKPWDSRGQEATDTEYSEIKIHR
SMILES,Percent Effect [1] [%],Percent Effect [2] [%],Percent Effect [3] [%],Percent Effect [4] [%],Percent Effect (Trypanosoma cruzi) [%],Percent Effect [5] [%],Percent Effect [6] [%],Percent Effect (Homo sapiens) [%],Percent Effect [7] [%],Percent Effect [8] [%],Percent Effect [9] [%]
Cc1cc(F)ccc1OC1(C(=O)O)CCN(Cc2ccncc2)CC1,-4.32,16,-6.71,19.8,3.21,13.5,11.7,10,10.4,21,-4.33
CCn1ccnc1CN1CCCN(C(=O)c2sccc2C#N)CC1,-2.7,-2.53,1.18,1.09,0.472,1.52,-4.01,-12.1,6.4,8.86,0.721
CC(=O)N1CCC(Cc2cnc(-c3c(C)nn(C)c3C)cn2)C1 (stereo not drawn),-3.33,0,8.59,5.11,5.71,-8.62,2.2,-21.9,4.25,6.41,-1.12
O=C(NCc1cc[nH]n1)NCC(c1ccco1)N1CCCC1 (stereo not drawn),-3.53,8.11,-2.2,17.4,1.66,-0.744,12.4,7.09,5.38,11.1,-2.11
Cc1ncc2c(n1)CN(CC(=O)Nc1ccncc1)CC2,-2.13,15.8,-33.9,3.22,4.01,-1.44,6.85,17.2,15.3,23.5,-7.12
Cc1c(Br)cccc1C(=O)NC(C)CN1CCCC1=O (stereo not drawn),-3.78,2.74,-2.6,-6.12,-2.35,0.909,7.1,10,1.07,5,-5.51
O=C(NC(Cc1ccsc1)c1nccs1)C1CCOCC1 (stereo not drawn),-2.92,9.46,12.2,0.886,-4.74,-0.232,3.12,10.9,1.07,9.09,7.79
O=S(=O)(C1CC1)N1C[C@H]2CCC[C@@]2(COc2ccccn2)C1,-0.747,14.7,2.3,3.09,-4.32,5.81,15.3,-6.25,3.17,10.3,-5.69
